In PubChem BioAssay AID493098 (Sanford-Burnham Center for Chemical Genomics, 2011):
The campaign covered roughly 340,000 compounds. About 1,700 (0.5%) were called active.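 How the source made its calls: active means compounds whose inhibition of the agonist-driven luminescence signal at 20 µM reaches about 50% (limit read from the data); inactive means the rest.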 The entries come from a sample that favours actives as a whole.

Molecular target: C-C chemokine receptor type 6 (Homo sapiens) (UniProt P51684)
Assay: blockers of CCL20-driven beta-arrestin recruitment to CCR6 – cell-based, CHO-K1, luminescence, uHTS, primary screen (AID 493098);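 further: cells stimulated with CCL20 at 14 nM final; plate controls were DMSO with CCL20 for no effect and DMSO without agonist for full effect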
Settings: CHO-K1 CCR6 PathHunter beta-arrestin, CCL20-stimulated, at 20 µM, active compounds read high

C-C chemokine receptor type 6 (Homo sapiens), sequence (P51684 whole entry, looked up): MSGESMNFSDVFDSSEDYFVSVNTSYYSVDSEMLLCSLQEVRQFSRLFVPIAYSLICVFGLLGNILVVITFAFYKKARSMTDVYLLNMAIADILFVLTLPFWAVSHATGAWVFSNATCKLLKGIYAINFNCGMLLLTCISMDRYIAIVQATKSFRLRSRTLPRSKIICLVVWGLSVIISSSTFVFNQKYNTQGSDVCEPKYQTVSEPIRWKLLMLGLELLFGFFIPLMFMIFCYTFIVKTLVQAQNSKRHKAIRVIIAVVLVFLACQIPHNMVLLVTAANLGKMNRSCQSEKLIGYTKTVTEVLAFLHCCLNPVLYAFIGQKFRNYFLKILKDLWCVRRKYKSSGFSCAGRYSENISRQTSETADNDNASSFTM

inhibition, inactive:
O=C(NNC(=O)c1cnccc1C(F)(F)F)c1ccc(Cl)cc1 -1.91%
CC(=O)N(C1=C(Cl)C(=O)c2ccccc2C1=O)c1ccc(C(=O)O)cc1 11.9%
CCOC(=O)C1CCCN(C(=O)/C=C/c2ccc(OC)cc2)C1 (configuration not stated) 6.92%
CC(C)NC(=O)c1ccc(Sc2ccccc2)c([N+](=O)[O-])c1 10.2%
O=C(Cc1ccccc1)N1N=C(c2ccncc2)CC1(O)C(F)(F)F (configuration not stated) 6.09%
c1ccc2c(c1)OC1OC2Oc2ccccc21 19.4%
O=C(NC1CC1)C(Cc1ccccc1)NS(=O)(=O)c1ccccc1F (configuration not stated) 6.69%
CC(Sc1nc2c([nH]c3ccccc32)c(=O)n1C)c1ccccc1 (configuration not stated) 5.65%
COc1ccc(CCOC(=O)CNC(=O)c2ccc(Cl)cc2Cl)cc1 27.9%
O=C(CCC1CCN(C(=O)c2cccc(Cl)c2F)CC1)Nc1ccccc1 20.2%
CCn1c(SCC(=O)N/N=C/c2ccncc2)nc2ccccc21 10.1%
Cc1c(S(=O)(=O)N2CC(C)CC(C)C2)c(=O)n(C)c(=O)n1C (configuration not stated) -1.65%
O=C(Cc1c(Cl)cccc1Cl)NC1CC1 -1.28%
Cc1nc2cc(C(F)(F)F)ccc2n1CCNc1nc(-c2cc(Cl)c(N)c(Cl)c2)cs1 6.34%
Cc1cc(C)nc(SCc2ccccc2C#N)n1 -11.7%
COc1ccc(NC(=O)CC(NC(C)c2ccccc2)C(=O)O)cc1 (configuration not stated) 0.17%
CN(C(=O)CSc1nnc(Nc2ccccc2)s1)C1CCS(=O)(=O)C1 (configuration not stated) 4%
Cc1ccc(C(=O)NC2CCN(C(=O)Nc3ccc(F)cc3)CC2)cc1 -8.58%
Cc1nc2nc(C)c(NS(=O)(=O)c3ccc(C(C)(C)C)cc3)c(=O)n2[nH]1 6.13%
O=C1C=C(NS(=O)(=O)c2ccccc2)C(=O)c2ccccc21 29.7%
Cc1cccc(N(C)C(=O)c2cc(S(=O)(=O)N3CCCCC3)c[nH]2)c1 -9.41%
COc1ccc(CNc2nccs2)cc1 19.1%
COc1cccc(CNC(=O)c2cccnc2Sc2ccc(Cl)cc2)c1 -12.9%
O=C(O)CCN(Cc1ccccc1)S(=O)(=O)c1c(Cl)cccc1Cl 4.62%
NC(=O)NC(CC(=O)NNC(=O)c1ccccn1)c1ccc(Cl)cc1 (configuration not stated) -16.2%
CCN(CC)CCCSc1nc2ccccc2s1 -12.8%
CCCn1c(C2CCCN2c2nc(-c3ccc(OC)cc3)cs2)nc2ccccc21 (configuration not stated) 22.3%
CCN1CCN(C(=O)CSc2ccc(C)cc2)CC1 6.4%
O=C(Nc1ccc(F)cc1)c1ccc(S(=O)(=O)NCc2cccnc2)cc1 -1.15%
COc1ccc(C2C(C(C)=O)=C(O)C(=O)N2c2nccs2)cc1 (configuration not stated) 22.9%
O=C(NN=Cc1ccc([N+](=O)[O-])cc1)C1CC1 -1.3%
COC(=O)c1cccc(C(=O)N2CCC(CCC(=O)NCc3ccc(F)cc3)CC2)c1 7.16%
COC(=O)c1ccc(NC(=S)NN2CCOCC2)cc1 1.46%
Cc1ccc(Br)c(NS(=O)(=O)c2cccc(C(=O)N3CCNC(=O)C3)c2)c1 -11%
COCCn1c(SCC(=O)Nc2nc(C)cs2)nnc1C(C)C -5.85%
Cc1ccccc1CSCCNC(=O)c1ccc(N(C)S(=O)(=O)c2ccccc2)cc1 32.2%
COc1ccc(C(C#N)(CC(=O)O)c2cnccn2)cc1OC (configuration not stated) 14.6%
N#CCCn1cnc2ccccc21 8.21%
O=C(CO/N=C/c1ccc(OC(F)F)cc1)NCc1ccc(F)cc1 16.1%
COc1ccc(N2CCN(CCNC(=O)c3nnc(Cc4c(F)cccc4Cl)o3)CC2)cc1 14.8%
CC1CN(Cc2ccco2)C(=S)N(c2ccccc2)C1=O (configuration not stated) 9.82%
O=S(=O)(c1ccc(NC(=S)NN=C(C2CC2)C2CC2)cc1)N1CCOCC1 15.7%
CC(=O)c1sc(N/N=C\c2ccc(C)cc2)nc1C 20.1%
Cc1ccc(Cn2c(C)c3cnn(CC(=O)NCc4ccccn4)c(=O)c3c2C)cc1 -8.58%
Nc1ccc(SCCN2C(=O)c3ccccc3C2=O)cc1 -6.02%
CC(=NNC(=S)N1CCCCCC1)c1ccccn1 21.3%
Cc1nc(-c2ccc(F)cc2)c(CC(=O)Nc2cc(S(=O)(=O)N3CCCCC3)ccc2C)s1 5.08%
CCOC(=O)c1nnn2c1nc(N1CCN(c3ccccc3)CC1)c1ccccc12 13.9%
COc1ccc(Nc2cc(=O)n(-c3ccccc3)c3c2c(=O)n(C)c(=O)n3C)cc1 2.01%
O=C(Nc1ccc(Br)cc1F)C1CC(=O)N(C2CCCCC2)C1 (configuration not stated) 1.54%
Cc1cnc(C(=O)N2CCCC(C(=O)c3ccc(C(F)(F)F)cc3)C2)cn1 (configuration not stated) 15.2%
CCOc1ccccc1NC(=O)COc1ccc(S(=O)(=O)N2CCCC2)cc1 17.1%
Cc1cccc(NC(=O)CCN2CC(C)CC(C)C2)c1 (configuration not stated) 8.72%
Cc1cc(C(=O)N2CCC(C(=O)O)CC2)c(C(F)(F)F)o1 4.3%
COc1ccc(F)cc1C(=O)COC(=O)c1n[nH]c(=O)c2ccccc12 24.8%
O=C(N/N=C/c1cc(Br)c(O)c([N+](=O)[O-])c1)C(O)(c1ccccc1)c1ccccc1 33.5%
NCC(=O)c1cccc2ccc[n+]([O-])c12 -4.01%
Cc1ccccc1N1C(=O)C2ON(c3ccccc3)C(c3ccncc3)C2C1=O (configuration not stated) -6.39%
CCN(CC)C(=O)CSc1nnc(CNc2ccc(F)cc2)n1Cc1ccco1 6.14%
OCCC1CN(Cc2cccn2-c2nccs2)CCN1CCc1ccccc1 (configuration not stated) 3.25%
CSCCC(NC(=O)COc1ccccc1)C(=O)OCc1ccc(Cl)cc1 (configuration not stated) -15.3%
CN(/N=C/c1ccccc1)C(=S)c1ccccc1 23.9%
CNC(=S)Nc1ccc([N+](=O)[O-])cc1 7.58%
CCCCS(=O)c1snnc1C (configuration not stated) 4.33%
Cc1ccc(NC(=S)Nc2ccc(F)cc2)cc1 -4.89%
c1nc(COc2nsnc2N2CCOCC2)cs1 -2.16%
CCOC(=O)c1c(C)[nH]c(C)c1S(=O)(=O)NCCCc1ccco1 0.21%
COc1cccc(OC)c1C(=O)NC(=S)Nc1ccc(N2CCOCC2)c(Cl)c1 8.18%
OCCNc1nc(Nc2ccc(Cl)c(Cl)c2)nc2ccccc12 -13.9%
COc1ccc(OC(C)C(=O)Nc2cccnc2)cc1 (configuration not stated) 9.87%
COc1cccc(/C=C2/SC(=S)N(CC(=O)NC3C=CS(=O)(=O)C3)C2=O)c1 (configuration not stated) -8.12%
CCn1c(=S)[nH]c2cc(S(=O)(=O)N3CCOCC3)ccc21 -2.44%
Cc1cccc(N2C(=O)CC(SC(N)=Nc3ccccc3)C2=O)c1 (configuration not stated) 5.48%

inhibition, active:
Cc1cc(C)nc(S/C=C/C(=O)c2ccccc2)n1 54.2%
Cc1csc(NC(=S)Nc2cccc(Cl)c2)n1 60%
COc1cc(/C=C2/C(=O)NN(c3ccc(F)cc3)C2=O)cc([N+](=O)[O-])c1O 51.9%
COC(=O)Cc1c(-c2[nH]c3ccccc3c2CC(=O)OC)[nH]c2ccccc12 85.9%
COc1cc(/C=C2/SC(=S)N(Cc3ccccc3)C2=O)cc(OC)c1O 52.9%
COc1ccc2nc(Nc3nc(-c4cc5ccccc5oc4=O)cs3)sc2c1 54.4%
O=C(N/N=C/c1cc(Cl)cc([N+](=O)[O-])c1O)C(O)(c1ccccc1)c1ccccc1 54.2%
O=C1C(Cl)=C(Oc2ccccc2)C(=O)c2ccccc21 117%
CC1=C/C(=N\OS(=O)(=O)c2ccccc2)C=CC1=O 80.3%
Cc1cccc(NC(=O)c2nc(S(=O)(=O)Cc3ccccc3)ncc2Cl)c1 82%
Cc1cccc(CS(=O)(=O)c2ncc(Cl)c(C(=O)Nc3ccc(F)cc3)n2)c1 79.4%
O=[N+]([O-])/C=C/c1ccc2c(ccn2Cc2ccccc2)c1 91.2%
Oc1ccc(N=Nc2nccs2)c(O)c1 67%
COC(=O)/C=C\C(=O)Nc1cccc([N+](=O)[O-])c1 106%
O=[N+]([O-])c1cc(Cl)cc(/C=N/NC(=S)Nc2cc(S(=O)(=O)N3CCOCC3)ccc2Cl)c1O 63.1%
Nc1ccccc1SC(C[N+](=O)[O-])c1ccccc1 (configuration not stated) 62.7%
CCOc1ccc(C(=O)NC(=S)Nc2ccc(N3CCOCC3)c(Cl)c2)cc1[N+](=O)[O-] 53.9%
Cc1cc(C)c(C2C3=C(Nc4c2c(C)nn4-c2ccccn2)c2ccccc2C3=O)c(C)c1 (configuration not stated) 53.2%
O=[N+]([O-])c1ccccc1S(=O)(=O)Nc1cccc2cccnc12 54.6%
